The values that follow come from PubChem BioAssay.

Experiment [1] in a line: rapamycin-like changes in RPL19A-GFP expression – cell-based, S. cerevisiae, multiplex flow cytometry, primary screen (AID 1862; in the data active means percent of DMSO control GFP below about 86%;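 further: lower values mimic rapamycin by blocking the RPL19A rise seen in DMSO cells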). The settings on record: S. cerevisiae RPL19A-GFP strain, flow cytometry fluorescence, 3 h; at 10 µM; stronger effect = lower value.
A short description of experiment [2]: TOR pathway GLN3 branch reporter MEP2-GFP changes – S. cerevisiae, multiplex flow cytometry, primary screen (AID 1867;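 active means GFP response, as percent of the DMSO control, above the screen-wide mean plus 3 SD, about 139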;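 further: median GFP channel fluorescence of barcode-gated MEP2-GFP cells measured by flow cytometry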). The settings on record: S. cerevisiae MEP2-GFP strain, 3 h, at 10 µM, stronger effect = higher value, 100% means same as DMSO wells.
Experiment [3] is described as follows: TOR pathway RTG branch CIT2 reporter changes – S. cerevisiae, GFP fusion, multiplex flow cytometry, primary screen (AID 1870;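 active means percent response above a set limit, the screen-wide mean plus 3 SD, cut at about 130% in these data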;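 further: barcoded CIT2-GFP strain pooled with four other GFP strains with rapamycin as positive control; median GFP fluorescence per well over plate mean of DMSO wells so 100% = DMSO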). As to conditions: S. cerevisiae CIT2-GFP expression, 3 h, at 10 µM, stronger effect = higher value.
Experiment [4] can be described thus: TOR pathway LAP4-GFP level changes – S. cerevisiae, multiplex flow cytometry, primary screen (AID 1873;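 active means GFP signal, as percent of the solvent control, above the screen mean plus 3 SD, about 149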). The settings on record: S. cerevisiae LAP4-GFP expression, 3 h, at 10 µM, stronger effect = higher value.
Experiment [5] is described as follows: reduced mouse 2C T cell binding to pMHC/ICAM-1 vesicles – MLPCN validation set, flow cytometry, LFA-1/ICAM-1 modulator project, pilot screen (AID 2523;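 active means response below a set limit, under 55% cells CD8-positive and vesicle-bound, and CD8 cells' 90th-percentile brightness under 279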;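 on vesicle binding response: mean PE anti-B7-1 fluorescence of CD8+ cells relative to row control; 100% = QL9-loaded vesicles with DMSO vehicle in the same plate row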). As to conditions: 2C mouse CD8+ T cells, at 7 µM, stronger effect = lower value; double positive events: measured here: CD8+/vesicle+ event percentage.
In experiment [6] the target is Integrin beta-1 (Homo sapiens) + Integrin alpha-4 (Homo sapiens) (UniProt P13612+P05556). Put plainly: alpha4beta1 integrin LIBS antibody binding reduction – U937 cells, HUTS-21 mAb, flow cytometry, validation set, VLA-4 allosteric modulator project, pilot screen (AID 2674;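 active means inhibition above 50%, about 3 SD of the validation set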;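 further: antibody binding induced by the VLA-4 ligand LDV present at three times its Kd; 0% = LDV ligand with antibody and no compound and 100% = antibody without LDV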). The settings on record: HUTS-21 LIBS mAb binding, at 6.7 µM, stronger effect = higher value, binding induced by LDV ligand.

Experiment [7] in a line: calorie-restriction mimetic ROS inhibitors, yeast – validation compound set, pilot screen (AID 2706;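 active means superoxide response below 65% of plate, a cut near 3 SD across the whole screen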;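 further: yeast exposed to compound for one week at 30 degrees C before staining; 100% = mean of all compound wells on the same plate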). The settings on record: S. cerevisiae aging, superoxide DHE fluorescence; at 10 µM, stronger effect = lower value.
The target in experiment [8] is Beta-adrenergic receptor kinase 1 (Homo sapiens) (UniProt P25098). Put plainly: GRK2 binders displacing RNA aptamer, biochemical, validation, human GRK2, bead flow cytometry (AID 488806;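 active means aptamer binding inhibition above 30%, about 3 SD of noise from non-fluorescent compounds; inactive means inhibition at or below 30%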). As to conditions: bead-bound GRK2, FAM-aptamer displacement, at 10 µM, stronger effect = higher value.
Experiment [9] has as its target Beta-2 adrenergic receptor (Homo sapiens) (UniProt P07550). As to the kind of experiment: agonist-induced loss of surface beta2AR – cell-based, FAP fluorogen, flow cytometry, validation set, pilot screen (AID 504459;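 active means percent response above 42, roughly 3 SD of non-fluorescent test compounds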;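 further: agonist-driven loss of surface beta2AR via internalization measured by FAP dye flow cytometry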). The settings on record: Am2.2-beta2AR cells, at 10 µM, stronger effect = higher value.
Experiment [10] has as its target AP-2 complex subunit beta (Homo sapiens) (UniProt P63010). Put plainly: beta-arrestin/AP2 interaction blockers – biochemical, validation set, GST-AP2 beads, flow cytometry, pilot screen (AID 504541;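 active means inhibition above 54%, about 3 SD of non-fluorescent compounds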;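 further: AP2 carries R879A mutation and is captured from E. coli lysate; bead-bound FITC arrestin peptide fluorescence measuring arrestin peptide binding to AP2; 0% = DMSO wells and 100% = excess unlabeled arrestin peptide control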). As to conditions: FITC arrestin peptide, at 10 µM, stronger effect = higher value, AP2 beta2 appendage fragment, R879A mutant.
Experiment [11] can be described thus: cytosolic pH regulators acting via V-ATPase – S. cerevisiae, pHLuorin, HTS validation (AID 504600; in the data active means response above about 15%;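 further: plate controls were DMSO for no effect and reference compound for full effect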). As to conditions: V-ATPase proton transport, at 10 µM, stronger effect = higher value.
The subject of experiment [12] is anti-desmoglein-3 scFv antibody binding to human DSG3. As to the kind of experiment: blockers of pathogenic pemphigus antibody–desmoglein-3 binding – biochemical, validation compound set, bead-based, flow cytometry, pilot screen (AID 588368;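 active means binding below the plate cutoff, the plate median minus 3 SD, with a reading above zero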;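 further: signal is the median channel fluorescence of bead-bound GFP antibody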). As to conditions: Protein G beads, DSG3-Fc, scFv-GFP binding, at 10 µM, stronger effect = lower value.
Experiment [13] is described as follows: Nile Red efflux blockade in pump-expressing yeast – validation compound set, multiplex, phenotypic, pilot screen (AID 588506;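 active means efflux inhibition above 0.42, the validation set average plus 4 SD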;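 further: Nile Red retained in cells so higher fluorescence means more efflux inhibition; 0 = negative control wells and 1 = enniatin B 25 µM full block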). The settings on record: S. cerevisiae pump-expressing triplex, Nile Red efflux flow cytometry; at 10 µM; stronger effect = higher value; the pumps come from Candida albicans.
The target of experiment [14] is ATP-binding cassette sub-family B member 6 (Homo sapiens) (UniProt Q9NP58). Put plainly: blockers of ABCB6-driven porphyrin uptake – K562-ABCB6 cells, flow cytometry, validation set, pilot screen (AID 588550).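 Further: 0% = DMSO wells and 100% = benzethonium chloride 70 µM positive control.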 As to conditions: K562-ABCB6 porphyrin accumulation, 1 h, at 10 µM, stronger effect = higher value.
The nature of experiment [15]: AML differentiation inducers, ER-HoxA9 marrow cells – cell-based, GFP/MAC1 double positive, flow cytometry, validation set, primary screen (AID 588685;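 active means differentiation response of at least 50%, scaled between solvent and reference control, from cells with both markers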;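 further: compound exposure lasts four days before antibody staining and flow analysis; 0% = DMSO wells and 100% = 5 µM fulvestrant positive control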). The settings on record: stronger effect = higher value, normalized: vehicle 0, fulvestrant 100.
Experiment [16] can be described thus: yeast AGP1-GFP level changes, GLN3 branch – cell-based, multiplex flow cytometry, S. cerevisiae, primary screen (AID 1887;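 active means GFP signal above the screen-wide mean plus 3 SD, that is over about 124.5% of the solvent control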;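 further: AGP1-GFP fusion strain of S. cerevisiae within a five-strain barcoded multiplex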). The settings on record: 3 h, at 10 µM, stronger effect = higher value.
Experiment [17] in a line: hit retest on RPL19A-GFP reporter strain – cell-based, S. cerevisiae, flow cytometry, cherry picks, mother/daughter gates, confirmation (AID 2270;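 active means GFP response below 50% of the DMSO control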). The settings on record: 3 h, at 10 µM, stronger effect = lower value, 100 = same GFP as DMSO wells.
A short description of experiment [18]: yeast TOR pathway reporter LAP4-GFP change – cell-based, cherry picks, flow cytometry, mother/daughter gates, confirmation (AID 2271;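 active means GFP response above 150% of the DMSO control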;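 further: ratio of sample to DMSO plate mean so 100% equals DMSO level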). As to conditions: S. cerevisiae LAP4-GFP strain, 3 h, at 10 µM, stronger effect = higher value, 100 means same as DMSO control.
Experiment [19] can be described thus: TOR pathway reporter MEP2-GFP, retest of hits – S. cerevisiae, flow cytometry GFP, cherry picks, confirmation (AID 2272;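 active means GFP response above 150% of the DMSO control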;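 further: ratio of well signal to plate DMSO mean so 100% equals DMSO level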). The settings on record: S. cerevisiae MEP2-GFP strain, 3 h, at 10 µM, stronger effect = higher value.
Experiment [20] can be described thus: TOR pathway CIT2 reporter hit retest – S. cerevisiae, GFP fusion, cherry picks, mother/daughter gates, confirmation (AID 2274;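 active means GFP response above 150% of the DMSO level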). As to conditions: S. cerevisiae CIT2-GFP strain, flow cytometry, 3 h, at 10 µM, stronger effect = higher value.
Where [21] appears, read: measured here: daughter cell gate.
[22] abbreviates: measured here: mother cell gate.

Records with an inconclusive call do not appear. Activity calls are given as the source filed them.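 How the source made its calls, unless noted: active means inhibition above the screen-wide mean plus 3 SD, about 51%; inactive means the rest.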

Beta-2 adrenergic receptor (Homo sapiens), sequence (P07550 whole entry, looked up): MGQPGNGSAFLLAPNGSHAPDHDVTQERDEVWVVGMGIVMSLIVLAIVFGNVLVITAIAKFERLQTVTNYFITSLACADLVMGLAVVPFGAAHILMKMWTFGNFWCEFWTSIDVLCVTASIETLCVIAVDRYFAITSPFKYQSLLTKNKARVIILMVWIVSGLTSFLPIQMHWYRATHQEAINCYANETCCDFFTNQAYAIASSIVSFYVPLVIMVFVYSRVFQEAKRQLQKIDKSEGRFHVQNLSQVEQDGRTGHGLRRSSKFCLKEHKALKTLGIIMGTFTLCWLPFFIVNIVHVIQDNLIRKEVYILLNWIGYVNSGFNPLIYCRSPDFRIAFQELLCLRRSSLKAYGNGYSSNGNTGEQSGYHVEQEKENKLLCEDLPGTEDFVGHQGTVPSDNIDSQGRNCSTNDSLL
Beta-adrenergic receptor kinase 1 (Homo sapiens), sequence (P25098 whole entry, looked up): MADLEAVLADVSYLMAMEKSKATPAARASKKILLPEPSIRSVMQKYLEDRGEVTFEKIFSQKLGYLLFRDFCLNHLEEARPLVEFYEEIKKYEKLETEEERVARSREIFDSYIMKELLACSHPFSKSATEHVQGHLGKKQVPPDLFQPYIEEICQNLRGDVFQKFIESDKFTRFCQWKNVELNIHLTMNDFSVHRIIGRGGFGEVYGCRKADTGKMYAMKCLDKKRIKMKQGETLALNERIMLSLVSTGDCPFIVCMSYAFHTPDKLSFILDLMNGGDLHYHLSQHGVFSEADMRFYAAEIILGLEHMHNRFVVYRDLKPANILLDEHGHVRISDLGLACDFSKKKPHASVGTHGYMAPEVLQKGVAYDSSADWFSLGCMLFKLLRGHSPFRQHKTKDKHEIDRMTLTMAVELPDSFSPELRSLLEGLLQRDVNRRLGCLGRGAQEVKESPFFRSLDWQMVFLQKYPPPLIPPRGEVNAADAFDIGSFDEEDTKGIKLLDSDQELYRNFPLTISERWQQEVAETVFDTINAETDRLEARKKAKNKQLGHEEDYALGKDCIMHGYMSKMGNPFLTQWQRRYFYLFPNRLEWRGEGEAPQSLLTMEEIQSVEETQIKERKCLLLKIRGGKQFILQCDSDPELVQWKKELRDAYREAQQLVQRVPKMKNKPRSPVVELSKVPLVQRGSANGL
AP-2 complex subunit beta (Homo sapiens), sequence (P63010 whole entry, looked up, the tested form may be a part, one chain of several): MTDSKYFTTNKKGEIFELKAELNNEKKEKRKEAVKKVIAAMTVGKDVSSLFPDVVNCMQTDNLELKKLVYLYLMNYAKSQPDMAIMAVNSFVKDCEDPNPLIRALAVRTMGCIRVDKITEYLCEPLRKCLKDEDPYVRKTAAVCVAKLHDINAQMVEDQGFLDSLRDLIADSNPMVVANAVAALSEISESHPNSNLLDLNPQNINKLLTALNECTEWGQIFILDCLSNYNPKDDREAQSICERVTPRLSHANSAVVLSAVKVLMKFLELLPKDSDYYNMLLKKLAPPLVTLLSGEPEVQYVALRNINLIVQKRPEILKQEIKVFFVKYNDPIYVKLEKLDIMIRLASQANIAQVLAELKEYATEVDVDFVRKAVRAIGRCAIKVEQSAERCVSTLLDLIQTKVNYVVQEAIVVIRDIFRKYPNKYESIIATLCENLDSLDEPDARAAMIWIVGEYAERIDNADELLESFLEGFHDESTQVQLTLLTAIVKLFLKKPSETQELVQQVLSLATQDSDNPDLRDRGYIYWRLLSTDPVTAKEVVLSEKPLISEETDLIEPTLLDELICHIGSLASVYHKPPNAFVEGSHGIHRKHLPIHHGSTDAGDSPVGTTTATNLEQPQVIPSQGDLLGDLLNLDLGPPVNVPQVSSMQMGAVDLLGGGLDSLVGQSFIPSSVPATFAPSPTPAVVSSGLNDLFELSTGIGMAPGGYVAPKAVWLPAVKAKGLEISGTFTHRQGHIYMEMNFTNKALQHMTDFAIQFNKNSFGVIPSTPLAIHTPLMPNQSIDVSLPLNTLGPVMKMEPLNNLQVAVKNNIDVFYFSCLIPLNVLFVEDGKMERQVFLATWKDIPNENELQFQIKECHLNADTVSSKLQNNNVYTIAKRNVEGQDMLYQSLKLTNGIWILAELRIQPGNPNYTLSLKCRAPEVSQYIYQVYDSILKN
ATP-binding cassette sub-family B member 6 (Homo sapiens), sequence (Q9NP58 whole entry, looked up): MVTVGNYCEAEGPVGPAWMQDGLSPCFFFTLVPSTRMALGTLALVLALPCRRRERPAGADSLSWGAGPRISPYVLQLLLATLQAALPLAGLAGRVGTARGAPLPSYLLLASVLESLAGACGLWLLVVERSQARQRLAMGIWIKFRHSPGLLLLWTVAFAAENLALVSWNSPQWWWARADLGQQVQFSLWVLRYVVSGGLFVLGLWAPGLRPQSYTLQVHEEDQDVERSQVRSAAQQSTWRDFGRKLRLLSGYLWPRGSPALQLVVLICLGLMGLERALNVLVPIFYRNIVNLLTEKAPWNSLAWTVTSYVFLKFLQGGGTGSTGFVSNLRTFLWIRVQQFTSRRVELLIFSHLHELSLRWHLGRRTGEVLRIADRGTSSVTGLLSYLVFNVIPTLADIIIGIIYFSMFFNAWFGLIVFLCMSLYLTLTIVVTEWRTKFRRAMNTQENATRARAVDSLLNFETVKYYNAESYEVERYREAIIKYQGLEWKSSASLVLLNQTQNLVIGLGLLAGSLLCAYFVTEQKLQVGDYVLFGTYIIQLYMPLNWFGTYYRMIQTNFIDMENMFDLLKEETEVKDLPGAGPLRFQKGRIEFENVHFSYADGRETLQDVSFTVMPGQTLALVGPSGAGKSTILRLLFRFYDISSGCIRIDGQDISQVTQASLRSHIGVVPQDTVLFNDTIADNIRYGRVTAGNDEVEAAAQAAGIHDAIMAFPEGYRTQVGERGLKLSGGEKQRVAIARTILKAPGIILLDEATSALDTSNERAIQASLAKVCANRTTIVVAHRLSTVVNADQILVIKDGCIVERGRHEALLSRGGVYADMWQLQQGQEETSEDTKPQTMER
Integrin beta-1 (Homo sapiens) + Integrin alpha-4 (Homo sapiens), sequence (P05556 whole entry, looked up): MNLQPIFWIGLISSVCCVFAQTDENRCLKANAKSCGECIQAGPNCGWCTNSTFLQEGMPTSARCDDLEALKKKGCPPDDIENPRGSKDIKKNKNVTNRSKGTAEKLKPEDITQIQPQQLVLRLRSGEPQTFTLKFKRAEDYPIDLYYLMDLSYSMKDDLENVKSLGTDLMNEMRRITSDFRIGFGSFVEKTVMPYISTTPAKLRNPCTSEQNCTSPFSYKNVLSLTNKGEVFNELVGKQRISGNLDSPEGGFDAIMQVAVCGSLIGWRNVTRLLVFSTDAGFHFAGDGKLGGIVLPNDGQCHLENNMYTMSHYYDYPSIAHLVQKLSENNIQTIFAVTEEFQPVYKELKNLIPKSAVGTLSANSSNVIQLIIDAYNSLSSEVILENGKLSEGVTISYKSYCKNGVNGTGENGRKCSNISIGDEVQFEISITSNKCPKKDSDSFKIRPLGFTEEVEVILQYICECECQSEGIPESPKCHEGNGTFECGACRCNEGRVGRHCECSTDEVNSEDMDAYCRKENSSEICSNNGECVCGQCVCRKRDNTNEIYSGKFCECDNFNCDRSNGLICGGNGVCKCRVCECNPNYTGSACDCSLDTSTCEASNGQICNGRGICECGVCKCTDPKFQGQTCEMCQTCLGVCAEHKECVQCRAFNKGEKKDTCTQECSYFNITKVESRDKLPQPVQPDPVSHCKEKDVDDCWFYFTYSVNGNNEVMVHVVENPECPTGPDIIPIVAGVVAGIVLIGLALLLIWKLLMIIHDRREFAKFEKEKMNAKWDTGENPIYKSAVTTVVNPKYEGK
Integrin beta-1 (Homo sapiens) + Integrin alpha-4 (Homo sapiens), sequence (P13612 whole entry, looked up): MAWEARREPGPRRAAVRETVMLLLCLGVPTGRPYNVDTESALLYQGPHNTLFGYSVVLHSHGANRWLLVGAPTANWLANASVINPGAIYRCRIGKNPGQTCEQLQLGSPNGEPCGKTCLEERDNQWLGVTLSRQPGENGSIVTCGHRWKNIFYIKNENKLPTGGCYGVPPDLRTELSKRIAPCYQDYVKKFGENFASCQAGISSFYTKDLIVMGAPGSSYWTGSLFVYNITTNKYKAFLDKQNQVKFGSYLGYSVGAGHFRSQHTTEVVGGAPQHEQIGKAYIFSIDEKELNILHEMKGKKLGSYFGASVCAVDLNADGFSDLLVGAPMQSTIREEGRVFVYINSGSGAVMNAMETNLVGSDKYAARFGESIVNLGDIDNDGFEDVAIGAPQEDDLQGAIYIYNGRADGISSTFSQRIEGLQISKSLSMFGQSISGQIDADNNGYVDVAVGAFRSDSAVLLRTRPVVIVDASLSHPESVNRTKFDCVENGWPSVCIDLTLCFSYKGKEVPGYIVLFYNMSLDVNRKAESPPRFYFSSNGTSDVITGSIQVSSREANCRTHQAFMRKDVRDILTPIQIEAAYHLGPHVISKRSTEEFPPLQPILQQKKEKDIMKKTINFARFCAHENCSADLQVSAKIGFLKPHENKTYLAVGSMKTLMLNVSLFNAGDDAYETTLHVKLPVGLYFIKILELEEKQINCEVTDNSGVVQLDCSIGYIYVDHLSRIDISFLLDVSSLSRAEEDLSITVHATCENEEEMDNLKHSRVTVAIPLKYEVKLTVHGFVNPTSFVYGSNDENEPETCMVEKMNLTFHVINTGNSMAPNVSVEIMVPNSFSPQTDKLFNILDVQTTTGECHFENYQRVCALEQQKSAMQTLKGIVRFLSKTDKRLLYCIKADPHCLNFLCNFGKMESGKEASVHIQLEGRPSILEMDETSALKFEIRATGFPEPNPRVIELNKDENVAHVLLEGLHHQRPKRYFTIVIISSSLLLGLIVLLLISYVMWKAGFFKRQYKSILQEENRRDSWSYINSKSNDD

For the molecule `COc1ccc(-c2nc(C)c(C(C)=O)n2O)cc1OC`, the percent of DMSO control GFP in experiment [1] is 92.6% (inactive). The GFP response vs DMSO in experiment [2] is 106% (inactive); in experiment [4] it was 78.1% (inactive). In [3], the percent response of DMSO control was 114% (inactive). Besides, the double positive events in experiment [5] amounted to 52.4%. Further, the vesicle binding response in [5] was 110% (inactive). For the same molecule, the inhibition in experiment [6] was 5.49% (inactive); in experiment [10] it was -13.1% (inactive); in [14], 11% (inactive). In addition, the superoxide response (% of plate) in [7] is 97.4% (inactive). The aptamer binding inhibition in [8] is 2% (inactive). Moreover, the response in experiment [9] is -10.4% (inactive); in experiment [11], 1.53% (inactive). The binding (% of control) in experiment [12] is 103% (inactive). Also, in experiment [13], the efflux inhibition (fraction of control) was 0.01 (inactive). The differentiation response in experiment [15] was 0% (inactive).
On to `CN(C)CCOc1ccc(Cl)cc1C(C)(C)C`, for which the percent of DMSO control GFP in experiment [1] was 103% (inactive). In addition, the figures for the GFP response vs DMSO in experiment [2] and in experiment [4] were 98.5% (inactive) and 122% (inactive), respectively. Besides, in [3], the percent response of DMSO control was 105% (inactive). Also, the GFP response, % of DMSO in [16] was 109% (inactive). Also, the double positive events in [5] amounted to 40.5%. The inhibition in experiment [6] is 7.76% (inactive); in experiment [10], -1.49% (inactive); in experiment [14], 5% (inactive). In addition, in experiment [7], the superoxide response (% of plate) is 105% (inactive). Moreover, the aptamer binding inhibition in experiment [8] is -1% (inactive). In addition, the response in experiment [9] was -20.4% (inactive); in [11], -1.18% (inactive). The binding (% of control) in experiment [12] was 99.5% (inactive). In [13], the efflux inhibition (fraction of control) is 0.05 (inactive). For the same molecule, the differentiation response in [15] was -16.8% (inactive).
For the molecule `COc1ccc(-c2coc3cc(O)cc(O)c3c2=O)cc1`, in experiment [1], the percent of DMSO control GFP is 88.2% (inactive). The GFP response vs DMSO in experiment [2] was 99.9% (inactive); in experiment [4], 72.6% (inactive). Further, in experiment [3], the percent response of DMSO control is 116% (inactive). In experiment [5], the double positive events is 58.4%. Besides, in experiment [5], the vesicle binding response is 199% (inactive). The figures for the inhibition in experiment [6], in experiment [10] and in experiment [14] were 5.49% (inactive), 1.72% (inactive) and 7% (inactive), respectively. In addition, in [7], the superoxide response (% of plate) was 106% (inactive). Moreover, the aptamer binding inhibition in experiment [8] is 0% (inactive). The response is -6.34% (inactive) in experiment [9] and 1.71% (inactive) in [11]. Further, in experiment [12], the binding (% of control) was 101% (inactive). For the same molecule, the efflux inhibition (fraction of control) in experiment [13] was -0.28 (inactive). In addition, the differentiation response in [15] was -9.83% (inactive).
In the case of `C[C@]12CCC(=O)C=C1CC[C@@H]1[C@@H]2C(=O)C[C@@]2(C)[C@H]1CC[C@]2(O)C(=O)CO`, the percent of DMSO control GFP in experiment [1] is 89.8% (inactive). The GFP response vs DMSO in experiment [2] was 125% (inactive); in [4], 88% (inactive); in experiment [17] it was 97% (inactive); in experiment [17] (setting [21]), 97.3%; in experiment [17] (setting [22]), 98.1%; in experiment [19] it was 102% (inactive). The percent response of DMSO control in experiment [3] was 108% (inactive). For the same molecule, the GFP response relative to DMSO is 96.5% (inactive) in experiment [18], 99.3% in experiment [18] (measured here: daughter cell gate response) and 94.6% in experiment [18] (measured here: mother cell gate response). The GFP response, % of DMSO in [20] is 99.3% (inactive); in [20] (setting [21]), 100%; in [20] (setting [22]), 99.1%. In experiment [5], this molecule displayed a double positive events of 61.9%. For the same molecule, the vesicle binding response in experiment [5] was 136% (inactive). Further, the inhibition in experiment [6] was 14.2% (inactive); in experiment [10], -9.52% (inactive); in experiment [14], 14% (inactive). Further, the superoxide response (% of plate) in experiment [7] was 94.9% (inactive). For the same molecule, the aptamer binding inhibition in experiment [8] was 4% (inactive). Moreover, the response is -5.55% (inactive) in [9] and 1.03% (inactive) in experiment [11]. The binding (% of control) in [12] was 101% (inactive). Also, the efflux inhibition (fraction of control) in experiment [13] is 0.3 (inactive). The differentiation response in experiment [15] was 14.7% (inactive).
